Measurements from publication PMC4552634, “A New Set of Chemical Starting Points with Plasmodium falciparum Transmission-Blocking Potential for Antimalarial Drug Discovery” (PLoS ONE, 2015).
Hit rate of the full screen: of about 13,000 compounds, about 3,200 (25%) showed an effect of 50% or more. The list shows a part of the results.

What follows are molecules tested on P. falciparum stage V gametocytes. Settings: 48 h, 5 µM; inhibitor.
Parameters: BacTiter-Glo ATP luminescence viability of purified stage V gametocytes in 384-well plates, per cent inhibition versus DMSO

SMILES	% Inhibition
COc1ccc(CCN2CCC(NCc3cccc(N(C)C)c3)CC2)cc1 [TCMDC-124991]	-14.2%
COc1cc(C(=O)N2N=C(c3c(-c4ccccc4)c4cc(Br)ccc4[nH]c3=O)CC2c2cccc([N+](=O)[O-])c2)cc(OC)c1OC (centres unmarked) [TCMDC-124218]	43.01%
C#CCNC(=O)c1ccc(-c2ccnc(Nc3cccc(CCCN4CCOCC4)c3)n2)s1 [TCMDC-136764]	20.31%
COc1ccc2c(c1)OC(C)(C)CC2=NOS(=O)(=O)c1ccc(C)cc1 [TCMDC-131772]	-0.3703%
O=C(O)C[C@H](NC(=O)[C@@H]1CCCN1C(=O)c1cccc(-c2ccc(Cl)c(Cl)c2)c1)C(=O)O [TCMDC-140511]	4.214%
OC1(Cc2ccccc2)CCN(Cc2cccc(-c3c[nH]c4nc(NC5CCCC5)ncc34)c2)CC1 [TCMDC-133773]	-59.82%
Clc1ccc(Nc2nc(Nc3ccc(Cl)c(Cl)c3)nc(Sc3nc4ccccc4[nH]3)n2)cc1Cl [TCMDC-124069]	-24.51%
Cc1c(C(=O)C2CC2CN2CCC(N3CCCCC3)CC2)sc2ccccc12 (stereo not drawn) [TCMDC-132576]	19.76%
COc1ccc(CNC(=O)NC2CCN(c3ccnc(Nc4ccc(OC)cc4)n3)C2)cc1 (centres unmarked) [TCMDC-133607]	11.17%
CC(C)NCc1ccc(OCc2cccc(COc3ccc(CNC(C)C)cc3I)c2)c(I)c1 [TCMDC-137259]	114.3%
COc1cc2nc(NCc3ccc(S(N)(=O)=O)cc3)nc(Nc3ccc(Oc4ccccc4)cc3)c2cc1OC [TCMDC-138256]	65.95%
Oc1ccc(CCNCCCCNCCc2ccc(Cl)cc2)cc1O [TCMDC-131265]	107%
OC(CNCc1ccccc1OCc1ccccc1)c1cccc(I)c1 (centres unmarked) [TCMDC-140522]	41.43%
CCN1CCN(Cc2ccc(NC(=O)c3cc4ccc5cccnc5c4[nH]3)cc2)CC1 [TCMDC-125281]	19.87%
NS(=O)(=O)c1cccc(-c2ccc3ncc(N4CCOCC4)nc3c2)c1 [TCMDC-134052]	73.87%
N#Cc1ccc(C(=O)Nc2ccc(Cl)c(N3CCN(CCc4ccccc4)CC3)c2)cc1 [TCMDC-133534]	-15.74%
CCOC(=O)c1ccc(NC(=O)Nc2cccc(-c3ccc(-c4nc5cccc(C)c5[nH]4)s3)c2)cc1 [TCMDC-133258]	-27.38%
Cc1[nH]c(C)c(-c2ccc(-c3ccc(F)cc3)cc2)c(=O)c1Cl [TCMDC-137408]	-2.511%
CCC(C)OC(=O)C1=C(C)NC2=C(C(=O)CC(c3ccc(OC)c(OC)c3)C2)C1c1ccc(C)o1 (centres unmarked) [TCMDC-123735]	31.33%
CC(=O)Nc1ccc(CN2CCC(NC(=O)c3ccc(-c4ccc(N(C)C)cc4)s3)CC2)cc1 [TCMDC-134336]	72.62%
CCCCCCCc1cc(O)c2c3c(c(=O)oc2c1)CN(C)CC3 [TCMDC-124145]	8.32%
COc1c(Br)cc(Br)cc1-c1ccc(CN2C3CCCC2CCC3)[nH]1 [TCMDC-138965]	-8.76%

SMILES	% Inhibition
O=S(=O)(Nc1ccc2nccc(N3CCNCC3)c2c1)c1ccc2c(Cl)cccc2c1 [TCMDC-139383]	15.64%
COc1c(CCNCCCCNCCc2cc(Cl)c3ccccc3c2OC)cc(Cl)c2ccccc12 [TCMDC-137869]	105.2%
CS(=O)(=O)c1ccc(-c2cnc(N)c(-c3ccc(O)cc3)c2)cc1 [TCMDC-133348]	24.96%
COc1ccc2ncc(C#N)c(CCN3CCC(NCc4ccc5c(c4)OCCO5)CC3)c2c1 [TCMDC-135664]	6.84%
CCOCCCNc1ncc(-c2ccsc2)c(-c2nc(C)cs2)n1 [TCMDC-124842]	18.59%
COC(=O)c1cccc(CNCc2ccc(-c3ccc(-c4nc5cc(F)ccc5[nH]4)cc3)cc2)c1.O=C(O)C(F)(F)F [TCMDC-132953]	44.17%
CCc1nc(N)nc(N)c1-c1ccccc1 [TCMDC-124296]	-28.74%
Cc1cc(=O)c(-c2ccc(Oc3cccc(Cl)c3)cc2)c(C)[nH]1 [TCMDC-137265]	67.32%
CC(C)(C)C(=O)Nc1ccccc1Oc1ccc(Cl)cc1 [TCMDC-137332]	6.336%
Cc1nnsc1C(=O)Nc1ccc(-c2ccc(-c3nc4cccc(C)c4[nH]3)s2)cc1 [TCMDC-137090]	0.4196%
CNC(=O)c1cc(S(=O)(=O)N2CCN(c3ccccn3)CC2)c(C)s1 [TCMDC-124846]	34.83%
CCCNS(=O)(=O)c1ccc(NC(=O)C(C)Oc2ccc([N+](=O)[O-])cc2)cc1 (stereo not drawn) [TCMDC-125122]	65.91%
CN1CCC(N2CCN(Cc3ccc(-c4cccc(-c5nc6ccc(F)cc6[nH]5)c4)cc3)CC2)CC1 [TCMDC-133843]	52.56%
CC1(C)N=C(N)N=C(N)N1OCc1cc2ccccc2cc1CON1C(N)=NC(N)=NC1(C)C [TCMDC-131627]	15.22%
CCOc1cc(Cc2cnc(N)nc2N)cc(OCC)c1OCC [TCMDC-137696]	-8.766%
Cc1nnsc1C(=O)Nc1ccc(-c2ccc(-c3nc4ccccc4[nH]3)s2)cc1 [TCMDC-137077]	0.7938%
CN(C)C(CNC(=O)c1cc(-c2ccncc2)c(-c2ccc(Cl)c(O)c2)o1)c1ccccc1 (centres unmarked) [TCMDC-135438]	-15.77%
NC1=NC(Cc2ccccc2)N(c2ccc(Cl)cc2)C(N)=N1 (centres unmarked) [TCMDC-131291]	0.2754%
O=C(Nc1ccccc1O)C1CCN(c2ncnc3cc(-c4ccc(F)cc4)sc23)CC1 [TCMDC-124822]	-65.25%
O=C1CC(C(=O)O)CC(=O)N1 [TCMDC-125482]	13.38%
Cc1ccc(N(CCC(=N)N)Cc2ccccc2)cc1 [TCMDC-132096]	26.05%
CCc1ccc(Cc2cnc3nc(N)nc(N)c3c2C)cc1 [TCMDC-137686]	14.74%

SMILES	% Inhibition
CN(C)CCCN1C(=O)c2[nH]nc(-c3ccc(Cl)cc3O)c2C1c1ccc(Cl)cc1 (centres unmarked) [TCMDC-124910]	-62.01%
CCN1CCc2nc3ccccc3c(C(=O)Nc3ccc(C#N)cc3)c2C1 [TCMDC-124513]	54.17%
COc1ccc2c(NCCc3ccccc3)cc(-c3ccccc3)nc2c1 [TCMDC-138992]	28.49%
O=C(Nc1ccccc1-c1ccccc1)C1CCCN1C(=O)Nc1ccc(Cl)cc1 (stereo not drawn) [TCMDC-123648]	32.25%
COc1ccc(CCc2ccc(-c3c(C)[nH]c(C)c(Cl)c3=O)cc2)cc1OC [TCMDC-135789]	86.31%
Cc1cc(=O)c(-c2ccc(Oc3ccc(F)cc3)cc2)c(C)[nH]1 [TCMDC-137535]	37.78%
COc1ccc(CNCC(C)(C)c2nc(-c3ccc(Cl)c(O)c3)c(-c3ccncc3)[nH]2)cc1 [TCMDC-140538]	-60.58%
COc1ccccc1CCCN1C(=O)C(c2ccccc2)(c2ccccc2)N=C1N [TCMDC-136504]	-6.463%
CC(=O)c1ccc2cc(C(=O)NC3CCC(CCN4CCc5ccc(-c6noc(C)n6)cc5CC4)CC3)[nH]c2c1 (centres unmarked) [TCMDC-140072]	-66.89%
O=S1(=O)NC2(CCN(CCc3ccc(Cl)cc3)CC2)Nc2cc(F)cc(F)c21 [TCMDC-124990]	-19.76%
CCCCCOc1ccc(C(O)C(CCC(CN2CCCCCC2)C(O)c2ccc(OCCCCC)cc2)CN2CCCCCC2)cc1 (centres unmarked) [TCMDC-124174]	105.7%
COc1cc(Br)c(NC(=O)Nc2ccc(C(F)(F)F)c(O[C@@H]3CCN(C)C3)c2)cc1OC [TCMDC-135186]	-75.17%
O=C(NC1CCN(Cc2ccccc2)CC1)c1csc2nc(-c3ccc(Cl)cc3)cn12 [TCMDC-133071]	-8.625%
CCc1ccc(C2CCN(CCCCNC(=O)c3ccc(NC(=O)c4ccc(Cl)cc4)cc3)CC2)c(OCC(=O)OC)c1 [TCMDC-138707]	40.9%
O=C(O)c1ccc2nc(-c3ccccn3)c(-c3ccccn3)nc2c1 [TCMDC-123820]	-4.631%
CCCCC(CC)CN1C(=O)C(c2ccccc2)(c2ccccc2)N=C1N (stereo not drawn) [TCMDC-136814]	-93.32%
CNC(=O)C(NC(=O)c1ccccc1C(=O)OC)c1ccccc1 (stereo not drawn) [TCMDC-137226]	6.158%
CC(=O)Nc1cc(C(=O)Nc2cccc(-c3csc(-c4nc5ccccc5[nH]4)c3)c2)ccc1C [TCMDC-132397]	-24.51%
Cn1cc(CCNc2ccnc(N3CCC(c4ncc[nH]4)CC3)n2)c2ccccc21 [TCMDC-135120]	26.64%
CCN(CCCN1CCCCC1)c1cc(C)nc(Nc2ccc(Br)cc2F)n1 [TCMDC-132428]	4.971%
COc1cccc(C(=O)C2CC2CN2CC=C(c3c(C)[nH]c4ccccc34)CC2)c1 (centres unmarked) [TCMDC-136874]	78.13%
